Laboratory results: PubChem BioAssay (Tox21)
Inconclusive results are not listed. Values without a mark were called inactive. The source made the active and inactive calls. Calls come from the whole dose curve.
% is set by controls: 0 for no effect and ±100 for the full control effect; potency is the fitted concentration of half-maximal effect.

What follows are compounds tested against 5-hydroxytryptamine receptor 2A (Homo sapiens) (UniProt P28223) (assay: 5-hydroxytryptamine receptor 2A (HTR2A) small molecule antagonists, cell-based qHTS assay (AID 1963586; note: nearly all actives have a fitted effect of over 45% in size)). Conditions: HTR2A-CHO cells, DOI-induced calcium flux, fluorescence; series mostly up to 61.5 µM; activity, negative = inhibition: at the top concentration.
Chain of 5-hydroxytryptamine receptor 2A (Homo sapiens) (P28223 whole entry, looked up): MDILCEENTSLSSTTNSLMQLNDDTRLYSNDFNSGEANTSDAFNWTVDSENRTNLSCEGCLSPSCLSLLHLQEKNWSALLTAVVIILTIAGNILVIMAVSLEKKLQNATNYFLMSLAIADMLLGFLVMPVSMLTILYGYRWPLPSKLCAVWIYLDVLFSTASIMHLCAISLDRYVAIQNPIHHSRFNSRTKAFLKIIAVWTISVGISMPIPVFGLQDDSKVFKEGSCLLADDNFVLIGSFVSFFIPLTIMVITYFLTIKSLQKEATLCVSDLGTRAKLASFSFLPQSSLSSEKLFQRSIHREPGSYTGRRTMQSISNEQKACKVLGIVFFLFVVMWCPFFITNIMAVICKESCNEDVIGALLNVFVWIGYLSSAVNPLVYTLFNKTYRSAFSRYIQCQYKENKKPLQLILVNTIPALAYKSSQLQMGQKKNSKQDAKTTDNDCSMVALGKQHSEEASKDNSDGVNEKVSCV
Source text: National Center for Advancing Translational Sciences [NCATS]
Division of Preclinical Innovation [DPI]
U.S. Environmental Protection Agency [EPA]
National Institutes of Environmental Health Sciences [NIEHS]
National Toxicology Program [NTP]
U.S. Food and Drug Administration [FDA]
The HTR2A receptor is a subtype of the 5-HT2 receptor that belongs to the serotonin receptor family and is a G protein-coupled receptor (GPCR). The HTR2A-CHO cell line stably expressing human 5-hydroxytryptamine receptor 2A (HTR2A) can be used for screening antagonists of interactions between 5-HT2 and its ligands. The HTR2A-CHO calcium flux assay is a homogeneous fluorescence-based assay for detecting the intracellular calcium level using FDSS kinetic plate reader system.
Tox21 Assay Protocol Summary:
HTR2A-CHO cells were dispensed at 2000 cells/3uL/well in 1536-well black-clear bottom plates using a Multidrop Dispenser. After the assay plates were incubated at a 37 C/5% CO2 incubator for 18 h, 3 uL of Dye Loading Buffer was transferred to the assay plate by a Flying Reagent Dispenser. The assay plates were incubated at 37 C for 1h. For antagonist mode, 23 nL of compounds dissolved in DMSO, positive controls or DMSO only was transferred to the assay plate by a pin tool. After 5 min incubation at room temperature, 1.5 uL of 4-Iodo-2,5-dimethoxy-alpha-methylbenzeneethanamine hydrochloride (DOI) at 4nM was added to each well. The fluorescence intensity in the plates was measured using FDSS 7000EX kinetic plate reader for 3 min at 1 sec intervals.
With `NCCOCCOCCN` the “activity, negative = inhibition” value was 2.12%. For `Cc1cc(Br)ccc1NC(=O)CCl`, the “activity, negative = inhibition” value was 4.13%. For `CCN(CC)c1ccc(N)cc1`, the “activity, negative = inhibition” value was -0.206%. In the case of `Cc1nc2n(c(=O)c1CCN1CCC(C(=O)c3ccc(F)cc3)CC1)CCS2`, the Potency is reported as 0.0041 µM (active). In the case of `COc1ccc2sc(C(=O)Nc3nnn[nH]3)c(OC(C)C)c2c1`, the “activity, negative = inhibition” value is reported as 11.4%. With `Cc1c(C)c2c(c(C)c1OC(=O)CCC(=O)O)CC[C@@](C)(CCC[C@H](C)CCC[C@H](C)CCCC(C)C)O2` the “activity, negative = inhibition” value was -5.16%. For `SC1CCCCC1`, the “activity, negative = inhibition” value was -2.79%. `CCCCCc1ccco1` was tested, and the “activity, negative = inhibition” value was 0.765% [at 28.5 µM]. With `CN1CCN(Cc2cc(-c3ccc4[nH]c(=O)oc4c3)co2)[C@@H](c2ccc(F)cc2)C1` the “activity, negative = inhibition” value was -41.3%. For `CCCCOCC`, the “activity, negative = inhibition” value was 2.1%. `CC(C)c1ccc2oc3nc(N)c(C(=O)O)cc3c(=O)c2c1` was tested, and the “activity, negative = inhibition” value was -9.64% [at 28.5 µM]. `O=S(=O)(O)c1ccc(Cl)cc1` was tested, and the “activity, negative = inhibition” value was 0.151%. With `Cc1ccc2sc3cccc(C)c3c2c1` the “activity, negative = inhibition” value was 15.5%. In the case of `Oc1ccc(Cl)c2cccnc12`, the “activity, negative = inhibition” value is reported as 32.4% [at 28.5 µM]. `CCCCCCC(=O)OCC` was tested, and the “activity, negative = inhibition” value was 4.81%. `CC(C)=CCC1=C(O)c2ccccc2C(=O)C1=O` was tested, and the “activity, negative = inhibition” value was -19.2%. For `C=CC(C)(O)CCCC(C)CCCC(C)CCCC(C)C` (stereo not given), the “activity, negative = inhibition” value was 14.8%. `CN(C)CCN(Cc1ccc(Cl)cc1)c1ccccn1` was tested, and the Potency was 8.18 µM (active). In the case of `OCCC(F)(F)C(F)(F)C(F)(F)C(F)(F)C(F)(F)C(F)(F)C(F)(F)C(F)(F)F`, the “activity, negative = inhibition” value is reported as -27%. For `Nc1ccc(F)c([N+](=O)[O-])c1`, the “activity, negative = inhibition” value was -1.23%. In the case of `Nc1cc(C(=O)O)c(O)c(S(=O)(=O)O)c1`, the “activity, negative = inhibition” value is reported as 11.4%. With `COC(=O)CS` the “activity, negative = inhibition” value was -20.3%. For `O=C(Nc1cccc2c(=O)cc(-c3nn[nH]n3)oc12)c1ccc(OCCCCc2ccccc2)cc1`, the “activity, negative = inhibition” value was -14.4% [at 28.5 µM]. In the case of `CC1(C)OC(=O)Nc2ccc(Br)cc21`, the “activity, negative = inhibition” value is reported as -6.75% [at 28.5 µM]. `CC(O)c1ccccc1` (stereo not given) was tested, and the “activity, negative = inhibition” value was 7.19%. With `COc1cc2nc(Cl)nc(N)c2cc1OC` the “activity, negative = inhibition” value was 18% [at 28.5 µM]. For `CN(C)CCCOc1nn(Cc2ccccc2)c2ccccc12`, the “activity, negative = inhibition” value was -26.7% [at 28.5 µM]. In the case of `O=C(NS(=O)(=O)/C=C/c1ccccc1)c1ccc(F)cc1Cl`, the “activity, negative = inhibition” value is reported as -0.869%. For `O=c1[nH]cnc2ccccc12`, the “activity, negative = inhibition” value was 8.61%. With `Cc1ccc2c(c1)C(=O)c1ccccc1C2=O` the “activity, negative = inhibition” value was 7.25%. In the case of `C=CC(=O)OCCOCCOC(=O)C=C`, the “activity, negative = inhibition” value is reported as 67.5%. In the case of `Cc1ccc2c(Cl)cc(Cl)c(O)c2n1`, the “activity, negative = inhibition” value is reported as 13.3% [at 28.5 µM]. In the case of `CC1(C)C(=O)N(CO)C(=O)N1CO`, the “activity, negative = inhibition” value is reported as 15.9%. `COC(=O)C1CC(=O)C(C(=O)OC)CC1=O` (stereo not given) gave an activity, negative = inhibition of 1.92% [at 5.62 µM]. `O=C(/C=C/c1ccccc1)OCCCc1ccccc1` was tested, and the “activity, negative = inhibition” value was -0.109%. With `OC[C@H](Cc1cccc(O)c1)[C@H](CO)Cc1cccc(O)c1` the “activity, negative = inhibition” value was 24.8%. With `Cc1cccc(C)n1` the “activity, negative = inhibition” value was 0.622%. For `COc1cc(S(=O)(=O)O)c(C)cc1N=Nc1c(O)ccc2cc(S(=O)(=O)O)ccc12`, the “activity, negative = inhibition” value was 92.6%. `CC(C)(C)NSc1nc2ccccc2s1` was tested, and the “activity, negative = inhibition” value was -6.32%. `O=C(O)c1ccccc1NCCc1ccccc1` was tested, and the “activity, negative = inhibition” value was 16.2% [at 28.5 µM].
